Screening results from PubChem BioAssay.
CHX counter: Cycloheximide Counterscreen for Small Molecule Inhibitors of Shiga Toxin | cell reporter, cycloheximide protein synthesis inhibition counterscreen | max response, % | 300,000 compounds, 12% hits | AID 2314, 2010; in the data active = max response mostly above about 13%, no sharp cut-off; inactive = mostly below about 14%; note: read at 38.3 µM for the half of the compounds with a filed dose
Shiga toxin inh: A qHTS for Small Molecule Inhibitors of Shiga Toxin | Vero cells, Shiga toxin protein synthesis inhibition reporter | inhibition, % at 38.7 µM | AID 2315, 2010 | 290,000 compounds, 9.2% hits; in the data active = inhibition mostly above about 28%, no sharp cut-off; inactive = mostly below about 43%
Sm TGR block: qHTS Assay for the Inhibitors of Schistosoma Mansoni Peroxiredoxins | Schistosoma mansoni thioredoxin glutathione reductase (TGR), Q962Y6 | Potency, µM (top dose mostly 114 µM), most hits filed as inhibitors | purified TGR, DTNB reduction, TNB absorbance 405 nm | 360,000 compounds, 3% hits; note: nearly all actives have a fitted effect of over 60% in size
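TGR 20 nM + NADPH 100 uM (dispensed conc.), cpd preinc 15 min RT; start with NADPH (500 uM addition) then DTNB (15 mM addition). Kinetic TNB absorbance, 405 nm filter. Four-parameter Hill fit across titration.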
LmPK inhibitor: qHTS Assay for Inhibitors of Leishmania Mexicana Pyruvate Kinase (LmPK). Q27686. purified LmPK, Kinase-Glo ATP luminescence, 1 h. Potency, µM (titrated, usually from 57.5 µM), hits mostly inhibitors. 290,000 compounds, 0.37% hits. AID 1721, 2009
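0.1 nM LmPK, 0.5 mM PEP, 0.1 mM ADP; 50 mM imidazole pH 7.2, 7 mM MgCl2, 50 mM KCl; 1 h RT. Kinase-Glo luminescence readout, normalized to no-enzyme (full inhibition) and uninhibited wells.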
FBPA Giardia inh: qHTS Assay for Inhibitors of Fructose-1,6-bisphosphate Aldolase from Giardia Lamblia | A8B2U2 | purified Giardia FBPA | Potency, µM (titrated, usually from 59.6 µM), usual class: inhibitors | 290,000 compounds, 0.71% hits; note: nearly all actives have a fitted effect of over 55% in size
Target sequence (A8B2U2 whole entry, looked up): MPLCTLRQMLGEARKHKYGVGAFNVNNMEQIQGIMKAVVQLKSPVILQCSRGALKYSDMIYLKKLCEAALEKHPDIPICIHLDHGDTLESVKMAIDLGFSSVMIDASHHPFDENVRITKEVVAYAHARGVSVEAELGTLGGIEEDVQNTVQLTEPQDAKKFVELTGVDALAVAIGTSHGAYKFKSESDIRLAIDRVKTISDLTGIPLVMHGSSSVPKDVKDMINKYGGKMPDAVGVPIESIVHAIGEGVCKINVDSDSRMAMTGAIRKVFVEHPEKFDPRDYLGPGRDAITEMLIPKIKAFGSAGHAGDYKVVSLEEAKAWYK
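Giardia FBPA (40 nM reagent) was preincubated 10 min at RT with compound (up to 57.5 uM final), then substrate plus GAPDH/TPI/NAD/arsenate coupling system with diaphorase/resazurin was added; resorufin fluorescence (525/598 nm) was read after 20 min.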
TbPYK inhibitor: qHTS of Trypanosoma Brucei Inhibitors; 410,000 compounds, 0.12% hits; Potency, µM (highest dose often 76.8 µM), usual class: inhibitors; TbPYK enzyme, Kinase-Glo Plus ATP luminescence, 45 min; AID 624173, 2012; note: nearly all actives have a fitted effect of over 50% in size
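Luminescent Kinase-Glo Plus end-point after 45 min room-temperature reaction of T. brucei pyruvate kinase started with 130 uM ADP (final). Buffer TEA 50 mM pH 7.2 with KCl, MgCl2, BSA, Tween-20; titration-based qHTS with fitted concentration-effect curves.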
Hits are given with their value; [ ] = remark or other dose. This excerpt belongs to a sample that is enriched for hits. Unless noted, calls come from the whole dose curve; as a rule, active = well fitted curve in the direction sought with a large enough effect; inconclusive = small, poorly fitted or top-dose-only effect, or another doubt; inactive = no such curve, though single readings can be large; an effect the other way counts as inactive or inconclusive.

Results for CC(=O)N1CCC2(CCCN(c3ccccn3)C2)CC1 ?
FBPA Giardia inh: inactive; TbPYK inhibitor: inactive

How did Cc1ccc2nc3c(nc2c1C)C(O)=C3O do in these assays?
CHX counter: inactive; Shiga toxin inh: inactive; Sm TGR block: 7.9µM; LmPK inhibitor: inactive; FBPA Giardia inh: inactive; TbPYK inhibitor: inactive

What do the screens show for `O=C(CSCc1ccccc1F)NCc1ccccc1`?
CHX counter: 44.2; Shiga toxin inh: inactive; Sm TGR block: inactive; LmPK inhibitor: inactive; FBPA Giardia inh: inactive; TbPYK inhibitor: inactive

How did CCN1CCN(C(=O)C2COc3ccccc3O2)CC1 (configuration not stated) do in these assays?
CHX counter: inactive; Shiga toxin inh: inactive; Sm TGR block: 22µM; LmPK inhibitor: inactive; TbPYK inhibitor: inactive

How did C=CCn1c(SCC(=O)Nc2cccnc2Cl)nnc1-c1ccc(C(C)(C)C)cc1 do in these assays?
CHX counter: 13; Shiga toxin inh: inactive; Sm TGR block: inactive; LmPK inhibitor: inactive; FBPA Giardia inh: inactive; TbPYK inhibitor: inactive

How did O=C(CCCN1C(=O)c2cccnc2Oc2ccc(Cl)cc21)NCc1ccccc1F do in these assays?
Sm TGR block: inactive; TbPYK inhibitor: inactive[15.4 µM]

How did CSc1nc(N)c2ncn([C@@H]3O[C@H](COP(=O)(O)OP(=O)(O)O)[C@H](O)[C@H]3O)c2n1 do in these assays?
FBPA Giardia inh: inactive

Results for C/C(=N/NC(=O)c1cnccn1)c1ccncc1 ?
CHX counter: inactive; Shiga toxin inh: inactive; Sm TGR block: inactive; LmPK inhibitor: inactive[11.5 µM]; FBPA Giardia inh: inactive; TbPYK inhibitor: inactive

Results for O=C(NNC(=S)NC1CCCCC1)c1ccc(Cl)s1 ?
CHX counter: 21; Shiga toxin inh: inactive; Sm TGR block: inactive; LmPK inhibitor: inactive; FBPA Giardia inh: inactive; TbPYK inhibitor: inactive

What do the screens show for `CC1(C(=O)NS(=O)(=O)c2cccc(Cl)c2)CCN1C(=O)C1CCCCC1` (configuration not stated)?
TbPYK inhibitor: inactive

Results for C[C@@H]1CC[C@H]2[C@H](C)[C@H]3CC[C@@]4(O)[C@@H]5CC(=O)[C@H]6CC(=O)CC[C@]6(C)[C@H]5C[C@H]4[C@@H]3CN2C1 ?
CHX counter: inactive; Shiga toxin inh: inactive; FBPA Giardia inh: inactive

Results for COc1ccc(NS(=O)(=O)c2cccc(C(=O)N/N=C/c3c(F)c(F)c(F)c(F)c3F)c2)cc1 ?
TbPYK inhibitor: inactive

How did CC(=O)N1CN(CCCn2ccnc2)Cc2c1sc1c2CCCC1 do in these assays?
CHX counter: inactive; Shiga toxin inh: inactive; Sm TGR block: inactive; LmPK inhibitor: inactive; FBPA Giardia inh: inactive; TbPYK inhibitor: inactive

What do the screens show for `CCN(CC)S(=O)(=O)c1ccc(C(=O)Nc2ccc3c(c2)OCO3)cc1`?
CHX counter: inactive; Shiga toxin inh: inactive; Sm TGR block: inactive; LmPK inhibitor: inactive; FBPA Giardia inh: inactive; TbPYK inhibitor: inactive

Results for CCOc1ccc(/C=C/C(=O)Oc2ccc(OC)cc2)cc1 ?
CHX counter: inactive; Shiga toxin inh: inactive; Sm TGR block: inactive; LmPK inhibitor: inactive; FBPA Giardia inh: inactive; TbPYK inhibitor: inactive

What do the screens show for `Cn1c(CN2CCCCC2)nc2cc(NC(=O)c3ccccc3Cl)ccc21`?
CHX counter: 44; Shiga toxin inh: 72; Sm TGR block: inactive; LmPK inhibitor: inactive; FBPA Giardia inh: inactive; TbPYK inhibitor: inactive

Results for COC(=O)c1ccc(NC(c2ccc(Cl)cc2)P(=O)(OC)OC)cc1 (configuration not stated) ?
CHX counter: 32.1; Shiga toxin inh: inactive; Sm TGR block: inactive; LmPK inhibitor: inactive; FBPA Giardia inh: inactive; TbPYK inhibitor: inactive

Results for O=C(NC1CC1)C1=C[C@H](c2ccc(C(F)(F)F)cc2)C[C@H](OCc2ccc(CO)cc2)O1 ?
CHX counter: 24; Shiga toxin inh: 28; Sm TGR block: inconclusive; LmPK inhibitor: inactive; FBPA Giardia inh: inactive; TbPYK inhibitor: inactive

How did Cc1ccc(OCCC(=O)OCC(=O)Nc2ccc(Cl)cn2)cc1 do in these assays?
CHX counter: inactive; Shiga toxin inh: inactive; Sm TGR block: inactive; LmPK inhibitor: inactive; FBPA Giardia inh: inactive; TbPYK inhibitor: inactive

Results for COC(=O)c1cc(-c2ccc(OC)cc2)on1 ?
CHX counter: inactive; Shiga toxin inh: inactive; Sm TGR block: inactive; LmPK inhibitor: inactive; FBPA Giardia inh: inactive; TbPYK inhibitor: inactive

Results for CC(=O)N1CCC(C(=O)Nc2ccc3c(c2)CCC3)CC1 ?
CHX counter: inactive; Shiga toxin inh: inactive; Sm TGR block: inactive; LmPK inhibitor: inactive; TbPYK inhibitor: inactive

How did COc1cc(-c2nc(-c3ccc(NC(=O)c4ccc5c(c4)OCO5)cc3)no2)cc(OC)c1OC do in these assays?
CHX counter: 39.8; Shiga toxin inh: 68.0; Sm TGR block: inactive; LmPK inhibitor: inactive; FBPA Giardia inh: inactive; TbPYK inhibitor: inactive

Results for COc1cc2c(=O)c(S(=O)(=O)c3ccccc3)cn(CC(=O)Nc3ccccc3C)c2cc1OC ?
Sm TGR block: inactive; TbPYK inhibitor: inactive

How did CN1C(=O)c2ccccc2Sc2ccc(NC(=O)N3CCN(c4ccccc4F)CC3)cc21 do in these assays?
Sm TGR block: inconclusive; TbPYK inhibitor: inactive

How did O/N=C/c1cn(-c2ccc(Cl)cc2)nn1 do in these assays?
CHX counter: 37; Shiga toxin inh: inactive; Sm TGR block: inactive; LmPK inhibitor: inactive; FBPA Giardia inh: inactive; TbPYK inhibitor: inactive

How did O=C(CN1C(=O)NC2(CCCc3ccccc32)C1=O)NCC(F)(F)F (configuration not stated) do in these assays?
CHX counter: inactive; Shiga toxin inh: inactive; Sm TGR block: inactive; LmPK inhibitor: inactive; FBPA Giardia inh: inactive; TbPYK inhibitor: inactive

How did CN(C)S(=O)(=O)Nc1ccc(Cc2ccncc2)cc1 do in these assays?
TbPYK inhibitor: inactive

How did O=C(CNC(=O)c1ccco1)N=Nc1c(O)[nH]c2ccc(Br)cc12 do in these assays?
CHX counter: inactive; Shiga toxin inh: inactive; Sm TGR block: inactive; LmPK inhibitor: inactive; FBPA Giardia inh: inactive; TbPYK inhibitor: inactive

How did Cc1ccccc1OCCCC(=O)NC1CCCCC1 do in these assays?
CHX counter: 13.0; Sm TGR block: inactive; LmPK inhibitor: inactive; FBPA Giardia inh: inactive; TbPYK inhibitor: inactive

How did O=C(CN1CCC(n2nnc3cc(C(F)(F)F)ccc32)CC1)Nc1ccc2c(c1)CCC2 do in these assays?
CHX counter: inactive; Shiga toxin inh: inactive; Sm TGR block: inactive; LmPK inhibitor: inactive; FBPA Giardia inh: inactive; TbPYK inhibitor: inactive
